Compounds without any hit were thinned out: in the full panel of roughly 83,000, 20% have a hit.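 48-hour exposure, single concentration, 96-well plates; percent growth endpoint where 0 means no net growth. Active: below 10.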 Active and inactive are the calls of the source.
Key:
Assay in all cases: NCI-60 one-dose screen, 48 h (100 = growth as untreated, 0 = no growth, -100 = all killed)
DU-145 prostate = details: 10 µM unless noted
K-562 leukemia = details: 10 µM unless noted
MALME-3M melanoma = details: 10 µM unless noted
MDA-MB-231 breast = details: 10 µM unless noted
RXF 393 renal = details: 10 µM unless noted
SF-268 CNS = details: 10 µM unless noted
SF-295 CNS = details: 10 µM unless noted
SF-539 CNS = details: 10 µM unless noted
UACC-257 melanoma = details: 10 µM
M14 melanoma = details: 10 µM unless noted
HCT-15 colon = details: 10 µM unless noted
HT29 colon = details: 10 µM unless noted
SNB-75 CNS = details: 10 µM unless noted
SNB-19 CNS = details: 10 µM unless noted
U251 CNS = details: 10 µM unless noted
PC-3 prostate = details: 10 µM unless noted
SK-MEL-5 melanoma = details: 10 µM unless noted
UACC-62 melanoma = details: 10 µM unless noted
SK-MEL-28 melanoma = details: 10 µM unless noted
LOX IMVI melanoma = details: 10 µM unless noted

Measured: growth

COc1ccc(/C=C/C(=O)c2ccc(NC(=O)CN3CCN(c4cc5c(cc4F)c(=O)c(C(=O)O)cn5C4CC4)CC3)cc2)cc1
inactive: DU-145 prostate 126% | K-562 leukemia 104% | MALME-3M melanoma 94.5% | MDA-MB-231 breast 96.2% | RXF 393 renal 98.4% | SF-268 CNS 113% | SF-295 CNS 95.3% | SF-539 CNS 108% | UACC-257 melanoma 96.5% | M14 melanoma 96.9% | HCT-15 colon 108% | HT29 colon 114% | SNB-75 CNS 89.2% | SNB-19 CNS 94.7% | U251 CNS 98.6% | PC-3 prostate 92.4% | SK-MEL-5 melanoma 94% | UACC-62 melanoma 93.2% | SK-MEL-28 melanoma 106%

COc1cc(NC(=O)CCl)ccc(=O)c1
inactive: DU-145 prostate 83.5% | K-562 leukemia 75.2% | MALME-3M melanoma 87.7% | MDA-MB-231 breast 58.6% | RXF 393 renal 84.7% | SF-268 CNS 77.6% | SF-295 CNS 80.9% | SF-539 CNS 83.5% | UACC-257 melanoma 66% | M14 melanoma 78.6% | HCT-15 colon 28.6% | HT29 colon 70.1% | SNB-75 CNS 72% | SNB-19 CNS 93% | U251 CNS 31.9% | SK-MEL-5 melanoma 75% | UACC-62 melanoma 57.2% | LOX IMVI melanoma 49.1% | SK-MEL-28 melanoma 85.4%

COc1cc(NC(=O)CSc2nc3ccc(C)cc3c(=O)n2-c2ccccc2)cc(OC)c1OC
inactive: DU-145 prostate 110% | K-562 leukemia 87.1% | MALME-3M melanoma 90.5% | MDA-MB-231 breast 77.3% | RXF 393 renal 86.2% | SF-268 CNS 86.2% | SF-295 CNS 92.2% | SF-539 CNS 93.6% | UACC-257 melanoma 83% | M14 melanoma 79.9% | HCT-15 colon 81.1% | HT29 colon 109% | SNB-75 CNS 57.4% | SNB-19 CNS 88% | U251 CNS 93.9% | SK-MEL-5 melanoma 77.8% | UACC-62 melanoma 77.5% | SK-MEL-28 melanoma 83.7%

O=C(NCCCN1CCN(CCCNC(=O)C2CCCCC2)CC1)C1CCCCC1
inactive: DU-145 prostate 110% | K-562 leukemia 92.7% | MALME-3M melanoma 94% | MDA-MB-231 breast 108% | RXF 393 renal 119% | SF-268 CNS 104% | SF-295 CNS 84.5% | SF-539 CNS 96.7% | UACC-257 melanoma 97.1% | M14 melanoma 98.6% | HCT-15 colon 97.5% | HT29 colon 108% | SNB-75 CNS 88.7% | SNB-19 CNS 107% | U251 CNS 96.9% | PC-3 prostate 91.3% | SK-MEL-5 melanoma 105% | UACC-62 melanoma 98.3% | LOX IMVI melanoma 101% | SK-MEL-28 melanoma 99.7%

O=C1c2ccccc2C(=O)c2c(N=Nc3sc(=O)[nH]c3S)cccc21
inactive: DU-145 prostate 103% | K-562 leukemia 78.5% | MALME-3M melanoma 93.3% | MDA-MB-231 breast 97.1% | RXF 393 renal 115% | SF-268 CNS 97.3% | SF-295 CNS 97.2% | SF-539 CNS 107% | UACC-257 melanoma 88.5% | M14 melanoma 96.2% | HCT-15 colon 94% | HT29 colon 82.9% | SNB-75 CNS 112% | SNB-19 CNS 93.4% | U251 CNS 91.6% | PC-3 prostate 89.9% | SK-MEL-5 melanoma 93.4% | UACC-62 melanoma 88.8% | LOX IMVI melanoma 84.9% | SK-MEL-28 melanoma 110%

COc1cc2nc(SCc3cc(OC)c(OC)c(OC)c3)n(Cc3ccccc3)c(=O)c2cc1OC
active: RXF 393 renal 4.55% | SF-539 CNS -6.22% | SNB-75 CNS -16.6% | SK-MEL-5 melanoma -8.17%
inactive: DU-145 prostate 49.8% | K-562 leukemia 10.2% | MALME-3M melanoma 21.9% | MDA-MB-231 breast 36% | SF-268 CNS 37.9% | SF-295 CNS 19.7% | UACC-257 melanoma 63.3% | M14 melanoma 14.9% | HCT-15 colon 20.1% | HT29 colon 10.6% | SNB-19 CNS 48.8% | U251 CNS 29% | PC-3 prostate 48.8% | UACC-62 melanoma 23.4% | SK-MEL-28 melanoma 39.2%

CC(C)C[C@H](NC(=O)[C@H](Cc1ccccc1)n1ccc(N2CCCCC2)cc1=O)B(O)O
active: K-562 leukemia 9.62% | MALME-3M melanoma -23.8% | MDA-MB-231 breast -26.2% | RXF 393 renal -54% | SF-268 CNS -8.05% | SF-295 CNS 7.12% | SF-539 CNS -11.5% | UACC-257 melanoma -16.9% | HT29 colon 0.204% | SNB-75 CNS 4.25% | SK-MEL-5 melanoma -25.2% | UACC-62 melanoma -12.5%
inactive: DU-145 prostate 41.3% | M14 melanoma 12.5% | HCT-15 colon 28.3% | SNB-19 CNS 29.2% | U251 CNS 18.1% | PC-3 prostate 27.7% | SK-MEL-28 melanoma 28.6%

CCn1cc(C(=O)O)c(=O)c2cc(F)c(N3CCN(S(=O)(=O)c4cccc5ccccc45)CC3)cc21
active: MALME-3M melanoma -16% | SF-295 CNS 7.68% | HT29 colon 3.96% | PC-3 prostate 7.82% | SK-MEL-5 melanoma -46%
inactive: DU-145 prostate 18.9% | K-562 leukemia 15.4% | MDA-MB-231 breast 23.9% | RXF 393 renal 29% | SF-268 CNS 16.4% | SF-539 CNS 17.4% | UACC-257 melanoma 14% | M14 melanoma 17.9% | HCT-15 colon 11.1% | SNB-75 CNS 14.1% | SNB-19 CNS 28.8% | U251 CNS 14.2% | UACC-62 melanoma 31.2% | SK-MEL-28 melanoma 59.2%

Source: PubChem BioAssay (NCI)
